Inconclusive results are not listed. Activity calls are given as the source filed them. The call rests on the fitted dose curve; in most records, active means well fitted curve in the direction sought with a large enough effect; inconclusive means small, poorly fitted or top-dose-only effect, or another doubt; inactive means no such curve, though single readings can be large; an effect the other way counts as inactive or inconclusive.
How the values were obtained:
[1] = qHTS assay for measurement of the activity of small molecule inhibitors on Zika virus induced Caspase-3 activity in human astrocytoma cells (AID 1224859)
Summary of the method: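 Compound added 1 h pre-infection; ZIKV 2 FFU/cell on SNB-19 cells, 6 h, 37 C/5% CO2. Caspase-Glo 3/7 luminescence; values as % inhibition of ZIKV-induced caspase activity.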

[2] = qHTS assay to identify small molecule inhibitors of chordoma cells - UCH-1 (AID 1259355); further: nearly all actives have a fitted effect of over 55% in size
Summary of the method: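 Luminescent ATP read-out (CellTiter-Glo, 30min at room temperature) measured viability of UCH-1 cells exposed for 48hr to test drugs at 15 concentrations, co-dosed with a five-agent combination of auranofin, camptothecin, doxorubicin, rubitecan and topotecan.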

[3] = qHTS assay to identify small molecule inhibitors of chordoma cells - UCH-2 (AID 1259356); further: series mostly up to about 46 µM
[4] = P-glycoprotein substrates identified in KB-8-5-11 adenocarcinoma cell line, qHTS therapeutic library screen (AID 1346987); further: series mostly up to about 44 µM; nearly all actives have a fitted effect of over 65% in size
Summary of the method: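 KB-8-5-11, a colchicine-selected P-gp-overexpressing KB-3-1 subline, was grown without colchicine for the assay. Cells were seeded at 500 cells/well, dosed in concentration-response and incubated 72 h at 37 degree C, 5% CO2. Viability was read by CellTiter-Glo luminescence.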

[5] = NS1 protein of Zika virus - qHTS assay to identify small molecule inhibitors in human HEK 293 cells (AID 1347053); further: series mostly up to about 46 µM; nearly all actives have a fitted effect of over 55% in size
Summary of the method: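 HEK 293; 20 h pre-culture, 37 C/5% CO2; cpd 1 h pre-infection; ZIKV MR766, MOI = 0.5, 24 h, 37 C; TR-FRET NS1 readout (two anti-NS1 Abs); norm. to no-virus vs infected.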

[6] = qHTS of pediatric cancer cell lines to identify multiple opportunities for drug repurposing: Primary screen for TC32 cells (AID 1347089); further: nearly all actives have a fitted effect of over 60% in size
Summary of the method: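 Luminescent CellTiter-Glo read-out of metabolically active TC32 cells after 48 h compound exposure. Primary: MIPE 11-point, 0.78 nM–46 µM; NPC 8-point, 0.59 nM–46 µM. Confirmatory: 11-point dilutions.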

[7] = qHTS of pediatric cancer cell lines to identify multiple opportunities for drug repurposing: Primary screen for DAOY cells (AID 1347090); further: series mostly up to about 46 µM; nearly all actives have a fitted effect of over 55% in size
Summary of the method: (§1)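 Eight- or eleven-point concentration series, 48 h treatment at 37 degrees C in growth media; readout CellTiter-Glo luminescence. Potency and efficacy were taken from the concentration-response curves.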

[8] = qHTS of pediatric cancer cell lines to identify multiple opportunities for drug repurposing: Primary screen for SJ-GBM2 cells (AID 1347091)
Summary of the method: as §1

[9] = qHTS of pediatric cancer cell lines to identify multiple opportunities for drug repurposing: Primary screen for SK-N-MC cells (AID 1347093); further: series mostly up to about 46 µM
Summary of the method: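 Metabolically active cells were quantified by ATP-dependent luminescence (CellTiter-Glo, 15 min at room temperature) following 48 h treatment. Cells had been plated at 500-1,000 per well and settled for 5 h beforehand.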

[10] = qHTS of pediatric cancer cell lines to identify multiple opportunities for drug repurposing: Primary screen for BT-37 cells (AID 1347094); further: series mostly up to about 57 µM
Summary of the method: (§2)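 Viability was measured as metabolically active cells after 48 hours of treatment, read by CellTiter-Glo luminescence. Compounds were tested at multiple final concentrations, giving concentration-response curves.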

[11] = qHTS of pediatric cancer cell lines to identify multiple opportunities for drug repurposing: Primary screen for NB-EBc1 cells (AID 1347095)
Summary of the method: as §2

[12] = qHTS of pediatric cancer cell lines to identify multiple opportunities for drug repurposing: Primary screen for A673 cells (AID 1347092); further: nearly all actives have a fitted effect of over 45% in size
Summary of the method: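 A673 cells (500-1,000 cells/well in growth media) were pre-incubated 5 h at 37 degrees C, then exposed to compounds for 48 h. Viability was read as CellTiter-Glo luminescence; concentration-response curves came directly from the primary screen.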

Measured: Potency

CC(C)(C)NC[C@H](O)COc1cccc2c1CCCC2=O
not listed: [12]
inactive: all other assays above

CN(C)CCC[C@@]1(c2ccc(F)cc2)OCc2cc(C#N)ccc21
not listed: [9]
inactive: all other assays above

COc1ccc(S(=O)(=O)N2c3ccc(Cl)cc3[C@@](O)(c3ccccc3Cl)[C@H]2C(=O)N2CCC[C@@H]2C(N)=O)cc1OC
not listed: [9]
inactive: all other assays above

NC1CCN(c2nc3c(cc2F)c(=O)c(C(=O)O)cn3-c2ccc(F)cc2F)C1 (stereo not drawn)
not listed: [12]
inactive: all other assays above

CCOC(=O)c1ccc(N)cc1
not listed: [12]
inactive: all other assays above

Oc1ccccc1C=NCc1ccccc1
inactive: all assays above

CN(C)C(=O)Nc1ccc(Cl)c(Cl)c1
not listed: [10]
inactive: all other assays above

CC(=O)Nc1ccc(OCC(O)CNC(C)C)cc1 (stereo not drawn)
not listed: [9]
inactive: all other assays above

O=C(Nc1cccc(C2=NCCN2)c1)Nc1cccc(C2=NCCN2)c1
inactive: all assays above

C=C1c2cccc(O)c2C(O)=C2C(=O)[C@]3(O)C(O)=C(C(N)=O)C(=O)[C@@H](N(C)C)[C@@H]3[C@@H](O)[C@H]12
not listed: [12]
inactive: all other assays above

O=C1OC(CN2CCOCC2)CN1/N=C/c1ccc([N+](=O)[O-])o1 (stereo not drawn)
not listed: [12]
inactive: all other assays above

CCOC(=O)[C@H](CCc1ccccc1)N[C@@H](C)C(=O)N1[C@H](C(=O)O)C[C@@H]2CCC[C@@H]21
not listed: [9]
inactive: all other assays above

CC(=O)OCC1=C(C(=O)O)N2C(=O)[C@@H](NC(=O)CSc3ccncc3)[C@H]2SC1
not listed: [9]
inactive: all other assays above

CN(Cc1ccc(C(C)(C)C)cc1)Cc1cccc2ccccc12
not listed: [9]
inactive: all other assays above

NS(=O)(=O)c1cc2c(cc1Cl)NC(CC1CCCC1)NS2(=O)=O (stereo not drawn)
inactive: all assays above

FC(F)(F)C(F)(F)C(F)(F)C(F)(F)C(F)(F)C(F)(F)C(F)(F)C(F)(F)Br
not listed: [12]
inactive: all other assays above

NS(=O)(=O)c1ccc(Cl)c(S(N)(=O)=O)c1
not listed: [12]
inactive: all other assays above

O=C(O)CCC(=O)Nc1ccc(S(=O)(=O)Nc2nccs2)cc1
not listed: [9]
inactive: all other assays above

CCCCCCCCCCCCSCCOCCO
not listed: [12]
inactive: all other assays above

CC(=O)O[C@H]1C[C@@H]2CC[C@@H]3[C@H](CC[C@@]4(C)[C@H]3C[C@H]([N+]3(C)CCCCC3)[C@@H]4OC(C)=O)[C@@]2(C)C[C@@H]1N1CCCCC1
not listed: [12]
inactive: all other assays above

Reference: PubChem BioAssay (NCATS)
